Screening data: PubChem, National Center for Advancing Translational Sciences (NCATS)
Marburg entry inh = Marburg virus entry inhibition; Marburg virus pseudotyped entry inhibition, cell reporter; Potency, µM (titrated, usually from 37.8 µM), hits mostly inhibitors; 300,000 compounds, 1.8% hits; AID 540276; calls by dose curve; tested in HEK293 cells
Cycloheximide cs = counter-screen for Shiga toxin inhibitors: cycloheximide protein synthesis inhibition | cell reporter, cycloheximide protein synthesis inhibition counterscreen | max response, % | 300,000 compounds, 12% hits; in the data active means max response mostly above about 13%, no sharp cut-off; inactive means mostly below about 14%; further: read at 38.3 µM for the half of the compounds with a filed dose
Shiga toxin inh = blocks Shiga toxin action in Vero cells; AID 2315; inhibition, % at 38.7 µM; Vero cells, Shiga toxin protein synthesis inhibition reporter; 290,000 compounds, 9.2% hits; in the data active means inhibition mostly above about 28%, no sharp cut-off; inactive means mostly below about 43%
LASV entry inh = Lassa virus entry inhibition | Lassa virus pseudotype entry inhibition, cell reporter | Potency, µM (top dose mostly 37.9 µM), actives largely listed as inhibitors | 300,000 compounds, 1.2% hits | AID 540256; calls by dose curve; tested in HEK293 cells; further: nearly all actives have a fitted effect of over 50% in size
Hits are given with their value; - = inactive; ? = inconclusive; . = not tested or not shown; + = active, no number; ! = not active in a repeat. In the library only some 12% were active in any assay of this set; here they are far more common.

SMILES | Marburg entry inh | Cycloheximide cs | Shiga toxin inh | LASV entry inh
COc1cc2c(c3oc(-c4ccccc4)cc(=O)c13)C=CC(C)(C)O2 | . | 25 | 37 | .
Cc1cccc(NC(=O)Cn2cc(S(=O)(=O)N3CCCC3)c(S(=O)(=O)N3CCCC3)c2)c1C | . | . | . | -
CCOC(=O)N1CCN(S(=O)(=O)c2ccc(C(=O)N(CCN(C)C)c3nc4ccc(Cl)cc4s3)cc2)CC1 | . | 27 | 110 | .
CCOC(=O)CC(=O)CSc1nc2sc(C)cc2c(=O)n1Cc1ccco1 | - | - | - | -
c1ccc(N2CCN(c3nc4ccccc4[nH]3)CC2)nc1 | - | 22 | 49 | -
C=CCN(C(=O)CCC(=O)O)[C@H]1CC(=O)N(c2ccc(OCCC)cc2)C1=O | - | . | . | .
COc1ccc(CNC(=O)C2CC(c3ccccc3[N+](=O)[O-])=NO2)cc1 (configuration not stated) | . | 29 | 65 | .
Cc1ccc(OCCCSc2nc(-c3ccc(C(C)(C)C)cc3)nc3cc(=O)[nH]n23)cc1C | . | . | . | -
CCOc1ccc(NC(=O)c2c(NC(=O)c3ccco3)sc3c2CCC(C(C)(C)C)C3)cc1 (configuration not stated) | - | . | . | -
O=C(N/N=C/c1cc(Br)cs1)c1ccccc1[N+](=O)[O-] | ? | - | - | -
COc1ccc(C(=O)NC2CCc3ccccc32)cc1OC1CCN(C(C)C)CC1 (configuration not stated) | - | 14 | 47 | -
CCc1ccc2[nH]c(C(=O)Nc3ccc(F)cc3Br)cc2c1 | - | - | - | -
COc1cccc(NC(=O)N2CCN(c3cccc(C)c3C)CC2)c1 | - | 38 | 66 | -
Cc1ccc(N(C(=O)c2csnn2)C(C(=O)NC2CCCCC2)c2ccco2)cc1 (configuration not stated) | ? | - | - | ?
COc1cc(C(=O)OCC(=O)Nc2cccc(S(=O)(=O)N3CCCC3)c2)ccc1OCC(C)C | - | . | . | -
COC(=O)CN(C)C(=O)c1ccc(OC)c(OC2CCN(C(C)C)CC2)c1 | - | 24 | 30 | -
O=C(c1ccccc1)c1ccc2nc(-c3ccco3)c(-c3ccco3)nc2c1 | - | 36 | 56 | ?
O=C(C1CCN(Cc2ccc(OCc3ccccc3)cc2)CC1)N1CCCC1 | - | 26.9 | - | -
Cc1cc(C(=O)N/N=C2\CCCC(=O)C2)c(C)o1 | - | . | . | -
CCOC(=O)c1[nH]c(C)c(C(=O)NCc2ccccc2Cl)c1C | ? | . | . | -
Cc1snc(SCc2ccc(Cl)cc2)c1C#N | . | 11 | - | .
CCOC(=O)C1CCN(C(=O)C(=O)Nc2ccc3nc4n(c(=O)c3c2)CCCCC4)CC1 | . | - | - | .
O=C(c1ccccc1)c1ccc(OCCn2cnc3ccccc3c2=O)cc1 | - | - | - | 25.1µM
Cc1ccccc1NC(=O)C12CC3CCC1(C)C3(C)CO2 (configuration not stated) | ? | - | - | -
CC(=O)c1cccc(N=Cc2c(O)c3ccccc3oc2=O)c1 | - | - | - | -
SMILES | Marburg entry inh | Cycloheximide cs | Shiga toxin inh | LASV entry inh
Cc1ccc(NC(=S)Nc2ccc(C(C)C)cc2)cc1S(=O)(=O)N1CCCCCC1 | ? | 27.8 | 81.7 | ?
O=C(CC(NCc1cccnc1)C(=O)O)Nc1ccc(F)cc1 (configuration not stated) | - | . | . | -
CCSc1nnc(NC(=O)c2ccc3ccccc3n2)s1 | ? | 26.0 | 120.5 | ?
Cc1cc(C(=O)NC2CCCC2)on1 | . | - | - | .
O=c1[nH]c2ccc(S(=O)(=O)N3CCN(S(=O)(=O)c4ccc5c(c4)OCCO5)CC3)cc2[nH]c1=O | . | - | - | .
CCN1CCCC1CNC(=O)c1cc([N+](=O)[O-])c(N(C)C)cc1OC (configuration not stated) | . | - | - | .
O=C(NCC(=O)N1CCN(Cc2ccccc2)CC1)c1ccc(Br)o1 | - | 14 | - | -
CC(NC(=O)COC(=O)CCc1ccc(S(=O)(=O)N2CCOCC2)cc1)C1CC2CCC1C2 (configuration not stated) | - | 36 | - | -
O=C(NN=C1CCCC1)c1ccccc1O | - | 18.0 | 58.3 | -
CC12COC3(C(=O)Nc4ccccc4)CC1CCC32C (configuration not stated) | . | - | - | .
CCCCCc1ccc(-c2nnc(N)s2)cc1 | - | 42.7 | 74.1 | -
O=C(NC1CCCCC1)C1CCN(C(=O)c2ccc(Cl)cc2)CC1 | - | - | - | -
COc1ccccc1C1C(C#N)=C(N)N(N(C)C)C2=C1C(=O)CC(C)(C)C2 (configuration not stated) | - | - | - | ?
Cc1cc(C)n(-c2ccc(NC(=O)C3CCCCN3C(=O)c3sccc3C)cc2)n1 (configuration not stated) | ? | - | - | -
COc1ccc(N2C(=O)CC(Sc3nnnn3-c3ccc(F)cc3)C2=O)cc1 (configuration not stated) | ? | - | - | ?
CCCCn1c(N)c(N(CCOC)C(=O)c2c(C)noc2C)c(=O)[nH]c1=O | - | . | . | -
NC(=O)c1cc(-c2csc(-c3cccnc3)n2)ccc1O | ? | - | 60.5 | -
CCc1ccc(CC2S/C(=C(\C#N)C(C)=O)NC2=O)cc1 (configuration not stated) | ? | - | - | 5.8µM
C=CCSc1n[nH]c(-c2ccc(OCCC)cc2)n1 | - | 50 | 125 | ?
COc1cc(C(=O)Nc2nc3ccccc3[nH]2)ccc1OC(F)F | ? | 39 | 62 | ?
CCOC(=O)Cc1csc(NC(=O)c2cnc3sc(C)cn3c2=O)n1 | ? | 43 | 88 | ?
N#C/C(=C\c1cccs1)c1nc2ccccc2[nH]1 | - | 32 | 107 | -
CC(=O)Nc1ccccc1C(=O)OCC(=O)c1ccc2c(c1)OCCO2 | ? | 32 | 98 | ?
O=C(NCc1ccc(F)cc1)c1cc2n(n1)CCCN(Cc1ccc(F)cc1)C2=O | - | . | . | .
COc1cccc(CNC(=O)CCC2CCCN(C(=O)c3cc(C4CC4)[nH]n3)C2)c1 (configuration not stated) | . | 17.1 | 34.3 | .
SMILES | Marburg entry inh | Cycloheximide cs | Shiga toxin inh | LASV entry inh
COc1ccc(S(=O)(=O)NCc2cccnc2)cc1NC(=O)c1ccccc1C | - | . | . | -
COc1ccc2cc(C(=O)N3CCN(c4ccc(F)cc4)CC3)[nH]c2c1 | . | - | - | .
O=C(NCCc1ccccc1)c1cccc(Br)n1 | . | 78 | + | .
Cc1c(-c2ccnc3cc(C(=O)O)nn23)cnn1C | - | - | - | -
Nc1cc(-c2cccc([N+](=O)[O-])c2)[nH]n1 | - | 16.5 | - | -
CCC1Oc2ccccc2N(CC(=O)NCc2cc(OC)ccc2OC)C1=O (configuration not stated) | . | . | . | -
NNC(=O)CNC(=O)c1ccccc1F | - | - | - | -
COC1CCC(c2nnsc2N2C(=O)C3=C(CCCC3)C2=O)CC1 (configuration not stated) | - | . | . | .
CCOC(=O)c1cnc2cc(-c3ccc(Cl)cc3)nn2c1-c1ccccc1 | - | . | . | -
Nc1nnc(-c2cccc(F)c2)s1 | - | - | - | -
COCCN(C(=O)COC(=O)C1CC1)c1c(N)n(Cc2ccccc2)c(=O)[nH]c1=O | ? | . | . | -
Clc1ccc2nc(-c3ccc(Br)s3)cn2c1 | ? | 22.3 | 41.5 | 8.2µM
CC(C)c1ccc(/C=N/n2c(COc3ccccc3)n[nH]c2=S)cc1 | ? | - | - | 1.6µM
O=C(Nc1ccccc1Cl)c1ccc(COc2ccc3c(c2)CCC3)cc1 | - | 25 | 60 | -
Cc1ccnc(N2C(=O)c3ccccc3C2O)c1 (configuration not stated) | . | 39 | - | .
Clc1ccc(OCc2nnc(-c3ccccc3Br)o2)cc1 | - | 12.0 | - | -
CS(=O)(=O)N(Cc1ccccc1)c1ccccc1C(=O)N1CCN(c2ccccc2)CC1 | - | - | - | -
CCOc1ccc(C(=O)Nc2nnc(SCc3cc(=O)c4cc(C)ccc4[nH]3)s2)cc1 | . | . | . | -
NNc1cc(C(=O)O)ccc1Cl | - | - | - | -
Cc1ccc(NC(=O)CSC2=C(C#N)C(c3ccco3)C3=C(CCCC3=O)N2)cc1 (configuration not stated) | ? | 18.6 | - | ?
O=C(O)c1ccc(N/N=C/c2ccc(-c3cc(Cl)ccc3Cl)o2)cc1 | . | 81 | 112 | .
O=C(NCC1CCCO1)c1ccc(Cl)c(S(=O)(=O)N2CCCCC2)c1 (configuration not stated) | - | - | - | -
O=C1NC(=S)NC1=Cc1ccco1 | - | . | . | ?
